# Assay results as given in PubChem BioAssay (EPA / NIEHS).
# Activity calls are given as the source filed them. Rule for the calls: active = hit-call score of the fitted dose curve at least 0.9, where 1 is the maximum; inactive = score below 0.9.
# Assays:
# Conditions in all cases: mRNA level, 48 h; actives raise or lower the signal
# [1] = read-out: Cyclin D1 (CCND1), CCND1 (gene 595); assay: LTEA_HepaRG_CCND1: Life Technologies and Expression Analysis (LTEA) Assay for Cyclin D1 (CCND1) using HepaRG (AID 2283451);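 for AC50: differentiated human HepaRG liver cells in serum-free induction medium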
# Procedure, shortened: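 Expression of CCND1 was quantified by qRT-PCR on Fluidigm arrays using ACTB, GAPDH and POLR2A as reference genes. HepaRG cultures, plated 48 h beforehand, were dosed for 48 h at up to 100 uM (half-log, 8 points) in 0.5% DMSO.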
# [2] = read-out: catalase (CAT), CAT (gene 847); assay: LTEA_HepaRG_CAT: Life Technologies and Expression Analysis (LTEA) Assay for catalase (CAT) using HepaRG (AID 2283452)
# Procedure, shortened: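 Expression of CAT was quantified by TaqMan qRT-PCR with ACTB/GAPDH/POLR2A normalization after 48 h chemical exposure of HepaRG. Eight-point half-log series, top 100 uM, in 0.5% DMSO; gain or loss fitted against vehicle.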
# [3] = read-out: flavin-containing dimethylaniline monooxygenases 3 (FMO3), FMO3 (gene 2328); assay: LTEA_HepaRG_FMO3: Life Technologies and Expression Analysis (LTEA) Assay for flavin-containing dimethylaniline monooxygenases 3 (FMO3) using HepaRG (AID 2283453);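 for AC50: differentiated human HepaRG liver cells in serum-free induction medium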
# Procedure, shortened: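 Differentiated HepaRG cells in serum-free induction medium, exposed 48 h in duplicate to 8 half-log concentrations up to 100 uM in 0.5% DMSO. FMO3 mRNA by qRT-PCR, normalized to ACTB, GAPDH, POLR2A; bidirectional fit vs DMSO.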
# [4] = read-out: Cytochrome P450 (CYP1A1), CYP1A1 (gene 1543); assay: LTEA_HepaRG_CYP1A1: Life Technologies and Expression Analysis (LTEA) Assay for Cytochrome P450 (CYP1A1) using HepaRG (AID 2283454)
# Procedure, shortened: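 CYP1A1 transcript levels measured by Fluidigm qRT-PCR against three housekeeping genes, 48 h after chemical dosing of human HepaRG cells (highest concentration 100 uM, half-log steps, 0.5% DMSO vehicle). Gain or loss of signal fitted relative to DMSO.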
# [5] = read-out: CFLAR gene, CFLAR (gene 8837); assay: LTEA_HepaRG_CFLAR: Life Technologies and Expression Analysis (LTEA) Assay for CFLAR gene using HepaRG (AID 2283455)
# Procedure, shortened: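 HepaRG, 48 h exposure, 8-pt conc-response (100 uM top, half-log), 0.5% DMSO vehicle, duplicates. CFLAR expression by qRT-PCR; ACTB/GAPDH/POLR2A normalization; gain or loss fit vs DMSO baseline.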
# [6] = read-out: Forkhead box O1 (FOXO1), FOXO1 (gene 2308); assay: LTEA_HepaRG_FOXO1: Life Technologies and Expression Analysis (LTEA) Assay for Forkhead box O1 (FOXO1) using HepaRG (AID 2283456)
# Procedure, shortened: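 Readout is FOXO1 transcript level by multiplexed qRT-PCR against three housekeeping genes, curve-fitted in both directions relative to 0.5% DMSO vehicle. Human HepaRG cultures received chemicals for 48 h, up to 100 uM in half-log steps.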
# [7] = read-out: growth arrest and DNA damage 45 (GADD45A), GADD45A (gene 1647); assay: LTEA_HepaRG_GADD45A: Life Technologies and Expression Analysis (LTEA) Assay for growth arrest and DNA damage 45 (GADD45A) using HepaRG (AID 2283458)
# Procedure, shortened: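 Differentiated HepaRG cells exposed 48 h in serum-free induction medium to 8 concentrations, top 100 uM in half-log steps, 0.5% DMSO. GADD45A mRNA quantified by qRT-PCR, normalized to ACTB, GAPDH and POLR2A; bidirectional fit versus DMSO.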
# [8] = read-out: Forkhead box O3 (FOXO3), FOXO3 (gene 2309); assay: LTEA_HepaRG_FOXO3: Life Technologies and Expression Analysis (LTEA) Assay for Forkhead box O3 (FOXO3) using HepaRG (AID 2283459)
# Procedure, shortened: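 HepaRG, 48 h post-dose; 8 conc., half-log from 100 uM, 0.5% DMSO, duplicates; serum-free induction medium. Readout: FOXO3 mRNA, TaqMan qRT-PCR, housekeeping-normalized. Bidirectional curve fit vs DMSO baseline.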
# [9] = read-out: ABC Transporter (ABCB1), ABCB1 (gene 5243); assay: LTEA_HepaRG_ABCB1: Life Technologies and Expression Analysis (LTEA) Assay for ABC Transporter (ABCB1) using HepaRG (AID 2283460)
# Procedure, shortened: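 Expression of ABCB1 was quantified by qRT-PCR against three housekeeping genes after human HepaRG cultures received test chemicals for 48 hours. Concentrations spanned eight half-log steps topping at 100 uM in 0.5% DMSO; gain or loss of signal was fitted relative to vehicle.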
# [10] = read-out: growth arrest and DNA damage 45 (GADD45B), GADD45B (gene 4616); assay: LTEA_HepaRG_GADD45B: Life Technologies and Expression Analysis (LTEA) Assay for growth arrest and DNA damage 45 (GADD45B) using HepaRG (AID 2283461)
# Procedure, shortened: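 Transcript level quantified by Fluidigm TaqMan qRT-PCR with three housekeeping genes for normalization, analyzed for up- or down-regulation against 0.5% DMSO. HepaRG cultures dosed 48 h at eight half-log concentrations up to 100 uM, duplicates.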
# [11] = read-out: ABC Transporter (ABCC3), ABCC3 (gene 8714); assay: LTEA_HepaRG_ABCC3: Life Technologies and Expression Analysis (LTEA) Assay for ABC Transporter (ABCC3) using HepaRG (AID 2283462)
# Procedure, shortened: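 Transcript level by TaqMan qRT-PCR, normalised to three housekeeping genes, fitted in both directions relative to vehicle. Chemicals tested in duplicate at eight half-log concentrations up to 100 uM for 48 h on HepaRG cells (0.5% DMSO).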
# [12] = read-out: ABC Transporter (ABCB11), ABCB11 (gene 8647); assay: LTEA_HepaRG_ABCB11: Life Technologies and Expression Analysis (LTEA) Assay for ABC Transporter (ABCB11) using HepaRG (AID 2283463)
# Procedure, shortened: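 ABCB11 transcript levels are read by Fluidigm TaqMan qRT-PCR after 48 h chemical treatment of human HepaRG cells. Concentrations span 100 uM downward in half-log steps with 0.5% DMSO; gain or loss is fitted against DMSO controls.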
# [13] = read-out: ABC Transporter (ABCC2), ABCC2 (gene 1244); assay: LTEA_HepaRG_ABCC2: Life Technologies and Expression Analysis (LTEA) Assay for ABC Transporter (ABCC2) using HepaRG (AID 2283464)
# Procedure, shortened: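 Endpoint is ABCC2 transcript level from qRT-PCR, normalized to three housekeeping genes and fitted bidirectionally relative to DMSO. Human HepaRG cells received test chemical for 48 h at up to 100 uM (8 points, half-log steps, 0.5% DMSO), duplicate wells.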
# [14] = read-out: Broad substrate specificity ATP-binding cassette transporter ABCG2 (Homo sapiens) (UniProt Q9UNQ0); assay: LTEA_HepaRG_ABCG2: Life Technologies and Expression Analysis (LTEA) Assay for ABC Transporter (ABCG2) using HepaRG (AID 2283465)
# Procedure, shortened: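 Read-out is ABCG2 mRNA induction or loss quantified by qRT-PCR after 48 h chemical treatment of human HepaRG cells, normalized to three housekeeping genes. Concentrations reached 100 uM top in half-log steps; fitting was bidirectional against 0.5% DMSO.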
# [15] = read-out: ATP-citrate lyase (ACLY), ACLY (gene 47); assay: LTEA_HepaRG_ACLY: Life Technologies and Expression Analysis (LTEA) Assay for ATP-citrate lyase (ACLY) using HepaRG (AID 2283466)
# Procedure, shortened: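 HepaRG, 48 h exposure, 8-pt half-log dilutions (top 100 uM), 0.5% DMSO. Readout: ACLY mRNA, TaqMan qRT-PCR, housekeeping-normalized (ACTB/GAPDH/POLR2A). Bidirectional curve fit vs DMSO.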
# [16] = read-out: Peroxisomal acyl-coenzyme A oxidase 1 (ACOX1) gene, ACOX1 (gene 51); assay: LTEA_HepaRG_ACOX1: Life Technologies and Expression Analysis (LTEA) Assay for Peroxisomal acyl-coenzyme A oxidase 1 (ACOX1) gene using HepaRG (AID 2283467)
# Procedure, shortened: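 Measured by qRT-PCR against three housekeeping genes: ACOX1 transcript change in human HepaRG cells after 48 h dosing. Concentrations ran up to 100 uM in half-log steps. Curves were fitted bidirectionally relative to 0.5% DMSO.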
# [17] = read-out: Bcl-2 (BAD) gene, BAD (gene 572); assay: LTEA_HepaRG_BAD: Life Technologies and Expression Analysis (LTEA) Assay for Bcl-2 (BAD) gene using HepaRG (AID 2283469)
# Procedure, shortened: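 BAD transcript change, measured by qRT-PCR against three housekeeping genes and fitted in both directions relative to 0.5% DMSO, after 48 h chemical treatment of human HepaRG liver cells at concentrations up to 100 uM.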
# [18] = read-out: Alkaline Phosphatase, Placental (ALPP) gene, ALPP (gene 250); assay: LTEA_HepaRG_ALPP: Life Technologies and Expression Analysis (LTEA) Assay for Alkaline Phosphatase, Placental (ALPP) gene using HepaRG (AID 2283468);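 for AC50: differentiated human HepaRG liver cells in serum-free induction medium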
# Procedure, shortened: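 ALPP transcript level, measured by qRT-PCR and normalized to three housekeeping genes (ACTB, GAPDH, POLR2A), after 48 h dosing of differentiated HepaRG in serum-free induction medium. Top concentration 100 uM with half-log dilutions (8 points, 0.5% DMSO, duplicates); bidirectional fitting relative to DMSO.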
# Sequence of Broad substrate specificity ATP-binding cassette transporter ABCG2 (Homo sapiens) (Q9UNQ0 whole entry, looked up): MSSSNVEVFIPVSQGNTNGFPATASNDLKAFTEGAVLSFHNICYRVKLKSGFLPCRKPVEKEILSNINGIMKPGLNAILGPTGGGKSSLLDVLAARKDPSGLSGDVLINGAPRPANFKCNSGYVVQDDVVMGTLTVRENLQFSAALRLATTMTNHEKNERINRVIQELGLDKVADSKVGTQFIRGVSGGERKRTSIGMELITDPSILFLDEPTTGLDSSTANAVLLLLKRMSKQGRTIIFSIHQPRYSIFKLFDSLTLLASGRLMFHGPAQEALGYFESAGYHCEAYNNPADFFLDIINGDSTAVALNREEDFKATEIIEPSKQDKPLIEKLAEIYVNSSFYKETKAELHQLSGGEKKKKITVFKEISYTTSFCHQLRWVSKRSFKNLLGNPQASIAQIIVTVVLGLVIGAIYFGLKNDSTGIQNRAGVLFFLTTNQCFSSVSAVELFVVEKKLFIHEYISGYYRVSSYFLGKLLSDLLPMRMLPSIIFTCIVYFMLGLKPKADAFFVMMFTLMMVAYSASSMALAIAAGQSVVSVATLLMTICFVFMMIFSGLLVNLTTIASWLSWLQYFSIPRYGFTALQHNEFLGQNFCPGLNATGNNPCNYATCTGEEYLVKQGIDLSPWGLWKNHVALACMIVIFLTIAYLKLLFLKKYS
structure (smiles),measurement,setting,value
CCCCC(O)(Cn1cncn1)c1ccc(Cl)cc1Cl (stereo not drawn),AC50,[1],57.7 µM (active)
same,AC50,[2],73 µM (active)
same,AC50,[3],75.9 µM (active)
same,AC50,[4],12.9 µM (active)
same,AC50,[5],66.5 µM (active)
same,AC50,[6],80.2 µM (active)
same,AC50,[7],89.9 µM (active)
same,outcome,[8],inactive
same,AC50,[9],11.8 µM (active)
same,outcome,[10],inactive
same,AC50,[11],50 µM (active)
same,AC50,[12],68.6 µM (active)
same,AC50,[13],79.9 µM (active)
same,outcome,[14],inactive
same,AC50,[15],12.3 µM (active)
same,AC50,[16],69.4 µM (active)
same,outcome,[17],inactive
CC(C)N1C(=O)N(c2ccccc2)CSC1=NC(C)(C)C,outcome,[1],inactive
same,AC50,[2],75.4 µM (active)
same,AC50,[3],91.2 µM (active)
same,outcome,[4],inactive
same,outcome,[5],inactive
same,outcome,[6],inactive
same,outcome,[8],inactive
same,AC50,[9],17.7 µM (active)
same,outcome,[10],inactive
same,outcome,[11],inactive
same,AC50,[12],94.4 µM (active)
same,outcome,[13],inactive
same,AC50,[14],50 µM (active)
same,AC50,[15],84.3 µM (active)
same,outcome,[16],inactive
same,AC50,[18],78.3 µM (active)
same,outcome,[17],inactive
O=C1C2CC=CCC2C(=O)N1SC(Cl)(Cl)Cl (stereo not drawn),outcome,[1],inactive
same,outcome,[2],inactive
same,outcome,[3],inactive
same,AC50,[4],38.8 µM (active)
same,outcome,[5],inactive
same,AC50,[6],77.1 µM (active)
same,outcome,[7],inactive
same,outcome,[8],inactive
same,outcome,[9],inactive
same,outcome,[10],inactive
same,outcome,[11],inactive
same,AC50,[12],57.6 µM (active)
same,outcome,[13],inactive
same,outcome,[14],inactive
same,outcome,[15],inactive
same,outcome,[16],inactive
same,outcome,[17],inactive
Nc1c(Cl)c(Cl)nc(C(=O)O)c1Cl,outcome,[1],inactive
same,outcome,[2],inactive
same,outcome,[3],inactive
same,AC50,[4],50 µM (active)
same,outcome,[5],inactive
same,outcome,[6],inactive
same,outcome,[7],inactive
same,outcome,[9],inactive
same,outcome,[10],inactive
same,outcome,[11],inactive
same,outcome,[12],inactive
same,outcome,[13],inactive
same,outcome,[14],inactive
same,outcome,[15],inactive
same,outcome,[16],inactive
same,outcome,[18],inactive
same,outcome,[17],inactive
CCCN(CC)CC1COC2(CCC(C(C)(C)C)CC2)O1 (stereo not drawn),outcome,[1],inactive
same,outcome,[2],inactive
same,outcome,[3],inactive
same,AC50,[4],50 µM (active)
same,outcome,[5],inactive
same,outcome,[6],inactive
same,outcome,[9],inactive
same,outcome,[10],inactive
same,outcome,[11],inactive
same,outcome,[12],inactive
same,outcome,[13],inactive
same,outcome,[14],inactive
same,outcome,[15],inactive
same,outcome,[16],inactive
same,outcome,[18],inactive
same,outcome,[17],inactive
CNC(=O)N(C)c1nnc(C(C)(C)C)s1,outcome,[1],inactive
same,outcome,[2],inactive
same,outcome,[3],inactive
same,AC50,[4],42.9 µM (active)
same,outcome,[5],inactive
same,outcome,[6],inactive
same,outcome,[8],inactive
same,outcome,[9],inactive
same,outcome,[10],inactive
same,outcome,[11],inactive
same,outcome,[12],inactive
same,outcome,[13],inactive
same,outcome,[14],inactive
same,outcome,[15],inactive
same,outcome,[16],inactive
same,outcome,[18],inactive
same,outcome,[17],inactive
CCOc1nc(C(Cl)(Cl)Cl)ns1,AC50,[1],1.18 µM (active)
same,outcome,[2],inactive
same,AC50,[3],0.644 µM (active)
same,AC50,[4],1.44 µM (active)
same,AC50,[5],0.912 µM (active)
same,AC50,[6],1 µM (active)
same,AC50,[8],0.967 µM (active)
same,AC50,[9],1.05 µM (active)
same,AC50,[10],1.23 µM (active)
same,outcome,[11],inactive
same,AC50,[12],1.08 µM (active)
same,outcome,[13],inactive
same,AC50,[14],1.29 µM (active)
same,AC50,[15],23.8 µM (active)
same,AC50,[16],1.11 µM (active)
same,AC50,[18],2.14 µM (active)
same,AC50,[17],1.3 µM (active)
